# Experimental data published in the supplement of paper PMC9135407.
# “And” between values parts separate entries of the source, which are not always exact repeats. Equal entries are not always repeated. Structures can show the parent of a compound that is named as a salt. Hit rate of the full screen: of about 5,800 compounds, about 620 (11%) showed activity. This excerpt belongs to a sample that is enriched for actives. Values without a mark were called inactive.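 How the source made its calls: active = score above a cut-off or among the top three wells of a plate; in these data no inactive exceeds 0.85.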
# Tested on: primary human hepatic stellate cells (donor 1)
# Assay: scaled lipid accumulation score (0 = DMSO-like, 1 = nortriptyline-like); higher = stronger HSC inactivation (lipid re-accumulation), active = hit call of the paper
# Conditions: 48 h
# [1] = library stock concentration: 1 mM
# [2] = library stock concentration: 10 mM
# [3] = library stock concentration: 3.33 mM
# [4] = library stock concentration: 80 uM
# [5] = library stock concentration: 400 uM
# [6] = library stock concentration: 2 mM
smiles,measurement,setting,value
CCCCCCCCCCCCCCCCCCCCCC(=O)NCCO [Docosanoyl Ethanolamide],scaled lipid accumulation score,[1],≤ 0
COc1ccc2c(c1)CCC1C2CC[C@@]2(C)C1CC[C@@H]2NCCCCCCN1C(=O)CCC1=O (some centres not stated),scaled lipid accumulation score,[2],0.875 (active)
C[C@]12CC[C@@H]3c4ccc(OC(=O)c5ccccc5)cc4CC[C@H]3[C@@H]1CC[C@@H]2O [Estradiol Benzoate],scaled lipid accumulation score,[3],≤ 0
same,scaled lipid accumulation score,[2],0.155
C[C@]12CC[C@@H]3c4ccc(OC(=O)c5ccccc5)cc4CC[C@H]3[C@@H]1CC[C@@H]2O [Estradiol benzoate],scaled lipid accumulation score,library stock concentration: 5.3 mM,≤ 0
COc1ccc2c(c1)CCC1C2CCC2(C)C(NCCCCCCN3C(=O)C=CC3=O)CCC12 (configuration not stated),scaled lipid accumulation score,[1],≤ 0
same,scaled lipid accumulation score,[2],0.397
CN1c2cc(O)c(N=NC(N)=O)cc2CC1S(=O)(=O)O (configuration not stated) [Carbazochrome sodium sulfonate (AC-17)],scaled lipid accumulation score,[3],≤ 0
same,scaled lipid accumulation score,[2],≤ 0
c1ccc(CNc2nc(NCc3ccccc3)c3ccccc3n2)cc1,scaled lipid accumulation score,[3],0.706
same,scaled lipid accumulation score,[2],0.074
CC(=O)NCCCCCC(=O)O [Acexamic acid],scaled lipid accumulation score,[2],0.236
CC(C)CCOc1ccc(NC(=S)Nc2ccc(OCCC(C)C)cc2)cc1 [Thiocarlide],scaled lipid accumulation score,[1],≤ 0
CN1C(=O)CC[C@H]1c1cccnc1 [Cotinine (-)],scaled lipid accumulation score,,≤ 0
CN1C(=O)CC[C@H]1c1cccnc1 [(-)-Cotinine],scaled lipid accumulation score,[2],≤ 0 and 0.057
CN1C(=O)CC[C@H]1c1cccnc1 [Cotinine],scaled lipid accumulation score,[2],≤ 0
same,scaled lipid accumulation score,library stock concentration: 11.3 mM,≤ -0.001
O=c1ccc2cc(O)c(O)cc2o1 [Esculetin],scaled lipid accumulation score,,≤ 0
same,scaled lipid accumulation score,[2],≤ 0
O=c1ccc2ccccc2o1 [Coumarin],scaled lipid accumulation score,[3],≤ 0
same,scaled lipid accumulation score,[2],≤ 0 and 0.012
"O=Nc1ccc2oc(=O)ccc2c1 [6-Nitroso-1,2-benzopyrone]",scaled lipid accumulation score,[2],0.9 (active)
CC(C)n1c(/C=C/C(O)CC(O)CC(=O)O)c(-c2ccc(F)cc2)c2ccccc21 (configuration not stated) [fluvastatin],scaled lipid accumulation score,[2],0.549
CC(C)n1c(/C=C/C(O)CC(O)CC(=O)O)c(-c2ccc(F)cc2)c2ccccc21 (configuration not stated) [Fluvastatin sodium salt],scaled lipid accumulation score,,0.403
CC(C)n1c(/C=C/C(O)CC(O)CC(=O)O)c(-c2ccc(F)cc2)c2ccccc21 (configuration not stated) [Fluvastatin Sodium],scaled lipid accumulation score,[3],0.188
same,scaled lipid accumulation score,[2],0.219
COc1cc(C)c(Cc2cnc(N)nc2N)cc1OC,scaled lipid accumulation score,[2],≤ 0
CCN(CC)Cc1cc(Nc2ccnc3cc(Cl)ccc23)ccc1O.Cl.Cl.O.O [Amodiaquin dihydrochloride dihydrate],scaled lipid accumulation score,,1.22 (active)
CCN(CCO)CCCC(C)Nc1ccnc2cc(Cl)ccc12 (configuration not stated) [Hydroxychloroquine sulfate],scaled lipid accumulation score,[2],0.161
O=C(OCC(O)CO)c1ccccc1Nc1ccnc2cc(Cl)ccc12 (configuration not stated) [Glafenine],scaled lipid accumulation score,[2],≤ 0
CCN(CC)CCCC(C)Nc1ccnc2cc(Cl)ccc12 (configuration not stated) [Chloroquine diphosphate],scaled lipid accumulation score,,0.679
same,scaled lipid accumulation score,[2],≤ 0 and 0.428
Clc1ccc2c(N3CCN(CCCN4CCN(c5ccnc6cc(Cl)ccc56)CC4)CC3)ccnc2c1 [Piperaquine tetraphosphate tetrahydrate],scaled lipid accumulation score,[2],0.316
O=C(OCC(O)CO)c1ccccc1Nc1ccnc2cc(Cl)ccc12 (configuration not stated) [Glafenine hydrochloride],scaled lipid accumulation score,,≤ 0
CCN(CC)CCCC(C)Nc1ccnc2cc(Cl)ccc12 (configuration not stated) [Chloroquine phosphate],scaled lipid accumulation score,library stock concentration: 6.3 mM,0.285
Cc1nc2cc3nc(-c4cccs4)cnc3cc2n1C,scaled lipid accumulation score,[3],≤ 0
Cc1csc(-c2nnc(Nc3ccc(Oc4ncccc4-c4ccnc(N)n4)cc3)c3ccccc23)c1,scaled lipid accumulation score,[3],≤ 0
same,scaled lipid accumulation score,[2],≤ 0
CCCCCCCCCCCCCCCCC/C=C/C(=O)O [.DELTA.2-trans Eicosenoic Acid],scaled lipid accumulation score,[1],≤ 0
O=C(Nc1ccccc1)c1cc([N+](=O)[O-])ccc1Cl,scaled lipid accumulation score,[1],≤ 0
same,scaled lipid accumulation score,[3],0.023
same,scaled lipid accumulation score,[2],≤ 0 and 0.358 and 0.105
Cc1oncc1C(=O)Nc1ccc(C(F)(F)F)cc1 [Leflunomide],scaled lipid accumulation score,,≤ 0
same,scaled lipid accumulation score,[4],0.045
same,scaled lipid accumulation score,[5],≤ 0
same,scaled lipid accumulation score,[6],≤ 0
same,scaled lipid accumulation score,[3],≤ 0
O=C(Nc1cc(C(F)(F)F)cc(C(F)(F)F)c1)c1cc(Cl)ccc1O [listing 1 of 3 here],scaled lipid accumulation score,[2],1.1 (active)
O=C(Nc1ccc([N+](=O)[O-])cc1Cl)c1cc(Cl)ccc1O [Niclosamide] [listing 1 of 2 here],scaled lipid accumulation score,library stock concentration: 6.1 mM,1.15 (active)
same,scaled lipid accumulation score,[2],1.08 (active)
O=c1oc(-c2ccc(C(F)(F)F)cc2)nn1Cc1cc(Cl)ccc1O,scaled lipid accumulation score,[2],0.172
O=C(Nc1cc(C(F)(F)F)cc(C(F)(F)F)c1)c1cc(Cl)ccc1O [listing 2 of 3 here],scaled lipid accumulation score,[3],0.722
O=C(Nc1cc(C(F)(F)F)cc(C(F)(F)F)c1)c1cc(Cl)ccc1O [listing 3 of 3 here],scaled lipid accumulation score,[2],1.61 (active)
O=C(Nc1cc(C(F)(F)F)cc(C(F)(F)F)c1)c1cc(Cl)ccc1O [IKK-2 Inhibitor V],scaled lipid accumulation score,[3],≤ 0
O=C(Nc1ccccc1)c1ccccc1O [Salicylanilide],scaled lipid accumulation score,[3],≤ 0
same,scaled lipid accumulation score,library stock concentration: 9.4 mM,0.019
same,scaled lipid accumulation score,[2],0.041
O=C(Nc1ccc([N+](=O)[O-])cc1Cl)c1cc(Cl)ccc1O [Niclosamide] [listing 2 of 2 here],scaled lipid accumulation score,,0.776
C[C@]12CC[C@@H]3c4ccc(O)cc4CC[C@H]3[C@@H]1C[C@H](O)[C@@H]2O,scaled lipid accumulation score,[2],≤ 0
O=C1CCC(c2ccc(-n3ccnc3)cc2)=NN1 [Imazodan],scaled lipid accumulation score,[2],≤ -0.07
CC(C)n1cnc2c(NCc3ccccc3)nc(NCCCO)nc21 [Bohemine],scaled lipid accumulation score,[4],≤ -0.001
same,scaled lipid accumulation score,[5],≤ -0.001
same,scaled lipid accumulation score,[6],≤ -0.001
same,scaled lipid accumulation score,[3],≤ 0
same,scaled lipid accumulation score,[2],0.099
Cc1cc(OCc2nnc(SC3CCCC3)n2-c2cccnc2)ccc1-c1ccc(S(C)(=O)=O)cc1,scaled lipid accumulation score,[3],0.619
same,scaled lipid accumulation score,[2],0.187
